Tau fibril FP: inhibitors of human tau fibril formation. AID 1468. P10636. 280,000 compounds, 0.39% hits. Potency, µM (titrated, usually from 57.7 µM), actives largely listed as inhibitors. K18 P301L tau heparin fibrillization, Alexa594 FP, 6 h; also: nearly all actives have a fitted effect of over 55% in size
Target sequence (P10636 561-689 P618L limits assumed): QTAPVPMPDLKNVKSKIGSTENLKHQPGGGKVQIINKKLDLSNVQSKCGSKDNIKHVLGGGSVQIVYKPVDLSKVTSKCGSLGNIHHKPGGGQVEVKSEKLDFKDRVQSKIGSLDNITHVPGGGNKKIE
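Read-out: fluorescence polarization of Alexa 594-labeled tau (0.24 uM), 555 nm excitation, 632 nm emission. Mixtures held 15 uM unlabeled K18 P301L, compound and 20 uM heparin, pH 7 acetate buffer, incubated 6 hr at 37 C.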
Tau ThT inhib: inhibitors of human tau fibril formation, thioflavin T binding. P10636. recombinant tau K18 P301L, heparin-induced fibrillization, ThT fluorescence. Potency, µM (titrated, usually from 57.4 µM), hits mostly inhibitors. 270,000 compounds, 2.1% hits. AID 1460; also: nearly all actives have a fitted effect of over 55% in size
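Fibril formation assay: tau K18 P301L at 15 uM with trace Alexa 594 label, heparin inducer 20 uM, pH 7 sodium acetate buffer, 37 C for 6 hr; endpoint ThT signal.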
Tau fluor cs: counter-screen for tau fibril formation inhibitors; tau K18 P301L Alexa594 fluorescence, heparin fibrillization; Potency, µM (series often up to 57.7 µM); 280,000 compounds, 0.93% hits; also: nearly all actives have a fitted effect of over 55% in size
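Human tau K18 P301L (15 uM unlabeled, 0.24 uM Alexa 594-labeled) in 100 mM sodium acetate pH 7 with 20 uM heparin, 6 hr at 37 C. ThT 30 uM added, 1 hr ambient; Alexa 594 FP and total fluorescence read at 555/632 nm.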
FBPA coupling cs: counter-screen for Giardia aldolase inhibitors: coupling enzyme system | coupling enzyme system counterscreen, AmpLite Red fluorescence | activity change, negative = inhibition, % at 58.2 µM, hits read low | 290,000 compounds, 0.67% hits; in the data active = activity change below about -30%
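Counterscreen lacking aldolase: glyceraldehyde-3-phosphate coupling-enzyme reagent preincubated 10 min at RT with compound (at 57.5 uM final), then substrate/coupling system with AmpLite Red added; fluorescence read at 525/598 nm after 20 min RT.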
Sfp PPTase inh: blocks B. subtilis Sfp PPTase activity | Q9F4F7 | Biochemical Sfp PPTase activity, qHTS | 310,000 compounds, 3.5% hits | AID 1490 | Potency, µM, actives largely listed as inhibitors;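 also: the enzyme is Sfp with the accession as filed and its product quenches rhodamine fluorescence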
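Step 1, compound plus 15 nM Sfp-PPTase, 15 min, room temperature. Step 2, add rhodamine-CoA (5 uM) and BHQ-2-YbbR (12.5 uM). Step 3, read 525/598 nm fluorescence at 0 and 30 min.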
KDM4E inh: blocks human JMJD2E demethylase activity; B2RXH2; JMJD2E catalytic domain, FDH-coupled NADH fluorescence (FDH is formaldehyde dehydrogenase); Potency, µM (doses to about 57.1 µM), actives largely listed as inhibitors; 230,000 compounds, 1.6% hits; active = well fitted inhibition curve with a large enough effect, not every such curve was filed as active; inconclusive = small, poorly fitted or top-dose-only effect, or another doubt; inactive = no such curve, though single readings can be large or run the other way; also: nearly all actives have a fitted effect of over 50% in size
Target sequence (B2RXH2 1-337 limits assumed): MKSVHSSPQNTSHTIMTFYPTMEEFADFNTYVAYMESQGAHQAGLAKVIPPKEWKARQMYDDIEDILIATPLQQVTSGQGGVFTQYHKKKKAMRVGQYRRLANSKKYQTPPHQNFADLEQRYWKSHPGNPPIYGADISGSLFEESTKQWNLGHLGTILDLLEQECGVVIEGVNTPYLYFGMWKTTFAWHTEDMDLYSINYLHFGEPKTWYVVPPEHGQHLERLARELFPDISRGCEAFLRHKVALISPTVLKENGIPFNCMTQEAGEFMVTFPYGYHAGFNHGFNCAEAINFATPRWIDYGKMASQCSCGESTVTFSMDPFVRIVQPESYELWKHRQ
Large screens that a line does not name were inactive; [ ] = another dose, or the depositor's remark. This is a sample that favours compounds with a hit; in the whole collection about 5.3% have one here. Unless noted, calls follow the shape of the dose curve; as a rule, active = well fitted curve in the direction sought with a large enough effect; inconclusive = small, poorly fitted or top-dose-only effect, or another doubt; inactive = no such curve, though single readings can be large; an effect the other way counts as inactive or inconclusive.

C(=C\c1ccccc1)/CSc1nnc(-c2cnccn2)n1Cc1ccco1	Sfp PPTase inh 35µM
COc1cc(-n2nc(C)c3c2OC(N)=C(C#N)C3c2ccccc2)c(Cl)c(Br)c1O (centres undefined)	Tau ThT inhib 3.5µM, Tau fluor cs inconclusive
Cc1c(Cl)cccc1NC(=O)C(=O)NCC(c1cccnc1)N1CCN(c2ccccc2)CC1 (centres undefined)	none (no result: FBPA coupling cs, Sfp PPTase inh, KDM4E inh)
CCNc1ncc2nc(-c3cccs3)c(=O)n(Cc3ccc(F)cc3)c2n1	none (no result: Tau fibril FP, Tau ThT inhib, Tau fluor cs, KDM4E inh)
CCOc1c(C=C(C#N)C#N)c2ccccc2n1CC	Tau fibril FP inconclusive, Tau ThT inhib inconclusive, Tau fluor cs inconclusive, Sfp PPTase inh 50.1µM
CCc1ccc(NC(=S)Nn2cnnc2)cc1	Tau ThT inhib inconclusive, Sfp PPTase inh 14µM
CCOC(=O)CSc1c(-c2cccs2)[nH]c2ccccc12	Tau fibril FP inconclusive, Tau ThT inhib inconclusive, Tau fluor cs 8.9µM[quencher]
N#C/C(=N\Nc1ccc(S(=O)(=O)N2CCCCCC2)cc1)C(N)=S	Tau ThT inhib 14µM, Sfp PPTase inh inconclusive
CC(=O)Nc1ccc(S(=O)(=O)NCCSc2ccccn2)cc1	none
Oc1c(C(c2ccc(Cl)cc2)N2CCCC2)cc(Cl)c2cccnc12 (centres undefined)	Tau ThT inhib inconclusive, KDM4E inh inconclusive
COc1cccc(CC(=O)N2CCc3nc(-c4ccc(OC)cc4C)c4c(c3C2)CO[C@@H](c2ccccc2)C4)c1	none
COC(=O)C1=C(C(=O)OC)[C@@H]2N(C)c3ccccc3[C@@]23C[C@@H](C(=O)OC)N(S(=O)(=O)c2ccc(C#N)cc2)C3=N1	none
CCc1ccc(NCc2cc3ccc(OC)cc3n(CC(=O)Nc3ccc(C)c(Cl)c3)c2=O)cc1	Tau fibril FP inconclusive, Tau fluor cs inconclusive (no result: FBPA coupling cs, Sfp PPTase inh, KDM4E inh)
NC(=O)Cn1c(=O)n(CCc2ccccc2)c(=O)c2c3c(sc21)CCCC3	none
CCN(CC)S(=O)(=O)c1nnc(NC(=O)COc2cccc(C)c2)s1	Tau ThT inhib inconclusive (no result: FBPA coupling cs, Sfp PPTase inh, KDM4E inh)
Cc1nc(N)sc1-c1csc(N(C)c2ccc(O)cc2)n1	Tau fibril FP inconclusive, Tau ThT inhib 16µM, Tau fluor cs inconclusive
CCCCN1CCc2[nH]c(=S)[nH]c(=O)c2C1	Sfp PPTase inh inconclusive
COc1ccc(C2NC(=O)C(C#N)=C(S)N2c2ccccc2)cc1OC (centres undefined)	Tau fibril FP inconclusive, Tau ThT inhib inconclusive, Sfp PPTase inh 20µM
CC12CCC=CC1C(c1ccc3ccccc3c1C=Cc1ccccc1)N(Cc1ccccc1)C2=O (centres undefined)	none (no result: Tau fibril FP, Tau ThT inhib, Tau fluor cs, KDM4E inh)
Cc1ccc(Cl)cc1NC(=O)Nc1cn(CC(C)C)c(=O)c2ccccc12	Tau fluor cs inconclusive (no result: FBPA coupling cs, Sfp PPTase inh, KDM4E inh)
CCCC1(C(=O)O)NC(c2ccccc2O)C2C(=O)N(Cc3ccccc3)C(=O)C21 (centres undefined)	Sfp PPTase inh inconclusive
O=C1NCC2=C1C(c1ccccc1)Nc1ccccc1N2 (centres undefined)	Tau ThT inhib inconclusive, FBPA coupling cs -41.3, KDM4E inh inconclusive
CC1(C)CC(=O)C(C(c2ccncc2)C2C(=O)CC(C)(C)CC2=O)C(=O)C1	Tau ThT inhib inconclusive
CC1CCC2(CC1)NC(=S)N(C(C)(C)C)N2 (centres undefined)	Sfp PPTase inh 35µM, KDM4E inh inconclusive
O=C(Nc1cccc(-c2nc3ccccc3s2)c1)c1cccs1	Tau fibril FP 22µM, Tau ThT inhib inconclusive, Tau fluor cs inconclusive
Cn1c(=O)c(-c2cccc(F)c2)nc2cncnc21	none (no result: Tau fibril FP, Tau ThT inhib, Tau fluor cs, KDM4E inh)
N#Cc1cc2c(nc1SCc1nc3ccccc3[nH]1)CCC2	Tau ThT inhib 6.3µM, Tau fluor cs inconclusive, Sfp PPTase inh 56µM, KDM4E inh inconclusive
COc1ccc(OC)c(CCNC(=O)Cn2nc(C)n3c(cc4sccc43)c2=O)c1	none (no result: FBPA coupling cs, Sfp PPTase inh, KDM4E inh)
CCCN1C(=O)/C(=C/c2ccc(C)o2)SC1=Nc1ccc(OCC)cc1	Tau ThT inhib inconclusive, Sfp PPTase inh 7.94µM
CCc1nnc(NC(=O)c2c(-c3ccccc3)noc2C)s1	none (no result: Tau fibril FP, Tau ThT inhib, Tau fluor cs, KDM4E inh)
O=C(CBr)N1CCc2ccccc2C(c2ccccc2)C1 (centres undefined)	Sfp PPTase inh 32µM
COc1cccc(CN2CCC(N(CCc3ccccc3)Cc3ccccc3)CC2)c1OC	Tau ThT inhib inconclusive, Sfp PPTase inh 40µM, KDM4E inh inconclusive
